Where a chain is given by its changes, count along the chain named.
Assays:
Test in all cases: yeast three-hybrid, YBZ-1, SC-Leu-His + 0.5 mM 3-AT, 4 days
Conditions in all cases: tags: N-Gal4 AD-HA kept; label: inside an RPR1-promoter hybrid RNA with tandem MS2 sites; ssRNA
[1] = molecular target: PUM1 PUF domain R4-GQS (Homo sapiens, UniProt Q14671 828-1176, N971G;H972Q;Q975S)
Procedure, shortened: (§1)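 A centromeric plasmid in strain YBZ-1 co-expressed Pumilio-1 PUF domain libraries, randomized at the three base-contacting residues of each repeat, with matching RNA elements; the strain carries a LexA–MS2 coat fusion and a HIS3 reporter. After four days on SC-Leu (input) or SC-Leu-His + 0.5 mM 3-AT (selection), the repeat regions were PCR-amplified and Illumina-sequenced. The interaction score is the log change in variant frequency from input to selection, using log2 and a pseudocount of 1 where absent.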

[2] = molecular target: PUM1 PUF domain R5-GLR (Homo sapiens, UniProt Q14671 828-1176, C1007G;R1008L;Q1011R)
Procedure, shortened: as §1

[3] = molecular target: PUM1 PUF domain R4-EFD (Homo sapiens, UniProt Q14671 828-1176, N971E;H972F;Q975D)
Procedure, shortened: as §1

[4] = molecular target: PUM1 PUF domain R5-MRD (Homo sapiens, UniProt Q14671 828-1176, C1007M;Q1011D)
Procedure, shortened: as §1

[5] = molecular target: T1, PUM1 PUF domain R6-SYR (Homo sapiens, UniProt Q14671 828-1176, N1043S;Q1047R)
T1 sequence: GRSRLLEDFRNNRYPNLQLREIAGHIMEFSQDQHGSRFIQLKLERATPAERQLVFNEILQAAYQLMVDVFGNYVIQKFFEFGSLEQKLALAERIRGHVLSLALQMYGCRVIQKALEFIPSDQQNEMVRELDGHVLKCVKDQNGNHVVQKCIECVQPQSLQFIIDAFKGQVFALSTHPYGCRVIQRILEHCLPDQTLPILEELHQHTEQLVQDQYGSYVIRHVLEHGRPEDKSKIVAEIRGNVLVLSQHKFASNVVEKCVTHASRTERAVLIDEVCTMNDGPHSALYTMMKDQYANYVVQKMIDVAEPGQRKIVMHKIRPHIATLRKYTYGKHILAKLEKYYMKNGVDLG
Procedure, shortened: as §1

[6] = molecular target: PUM1 PUF domain R5-LYL (Homo sapiens, UniProt Q14671 828-1176, C1007L;R1008Y;Q1011L)
Procedure, shortened: as §1

[7] = molecular target: PUM1 PUF domain R2-AKP (Homo sapiens, UniProt Q14671 828-1176, N899A;Y900K;Q903P)
Procedure, shortened: as §1

[8] = molecular target: PUM1 PUF domain R5-KRY (Homo sapiens, UniProt Q14671 828-1176, C1007K;Q1011Y)
Procedure, shortened: as §1

[9] = molecular target: PUM1 PUF domain R5-RLT (Homo sapiens, UniProt Q14671 828-1176, C1007R;R1008L;Q1011T)
Procedure, shortened: as §1

[10] = molecular target: PUM1 PUF domain R5-TGR (Homo sapiens, UniProt Q14671 828-1176, C1007T;R1008G;Q1011R)
Procedure, shortened: as §1

[11] = molecular target: PUM1 PUF domain R3-KSR (Homo sapiens, UniProt Q14671 828-1176, C935K;R936S;Q939R)
Procedure, shortened: as §1

[12] = molecular target: PUM1 PUF domain R7-GSV (Homo sapiens, UniProt Q14671 828-1176, S1079G;N1080S;E1083V)
Procedure, shortened: as §1

[13] = molecular target: PUM1 PUF domain R7-QPG (Homo sapiens, UniProt Q14671 828-1176, S1079Q;N1080P;E1083G)
Procedure, shortened: as §1

[14] = molecular target: PUM1 PUF domain R8-RHD (Homo sapiens, UniProt Q14671 828-1176, N1122R;Y1123H;Q1126D)
Procedure, shortened: as §1

[15] = molecular target: PUM1 PUF domain R1-RFC (Homo sapiens, UniProt Q14671 828-1176, S863R;R864F;Q867C)
Procedure, shortened: as §1

[16] = molecular target: PUM1 PUF domain R1-KWC (Homo sapiens, UniProt Q14671 828-1176, S863K;R864W;Q867C)
Procedure, shortened: as §1

[17] = molecular target: T2, PUM1 PUF domain R6-YRI (Homo sapiens, UniProt Q14671 828-1176, N1043Y;Y1044R;Q1047I)
T2 sequence: T1 sequence with S216Y, Y217R, R220I
Procedure, shortened: as §1

[18] = molecular target: T3, PUM1 PUF domain R6-KWG (Homo sapiens, UniProt Q14671 828-1176, N1043K;Y1044W;Q1047G)
T3 sequence: T1 sequence with S216K, Y217W, R220G
Procedure, shortened: as §1

Question: “GGCUAGAACUAGUGGAUCCCCCGGCGCCCGGCGGCUCGAGCCCGGGUAAGUGUAAAUAGUCUGCAUGCCGCCGGGCGCCAUGCCUGCAGGUCGACUCUAGAAAACAUG” was tested. Which binding signal [1] did it give?
Answer: Its binding signal is 2.47 log2 enrichment (interaction score).

Question: And the binding signal [2]?
Answer: Its binding signal is 1.61 log2 enrichment (interaction score).

Question: And the binding signal [3]?
Answer: Its binding signal is 2.17 log2 enrichment (interaction score).

Question: What about the binding signal [4] of the same sequence?
Answer: The binding signal was 2.65 log2 enrichment (interaction score).

Question: What about the binding signal [5] of the same sequence?
Answer: The binding signal was 6.46 log2 enrichment (interaction score).

Question: What about the binding signal [6] of the same sequence?
Answer: The binding signal was 2.85 log2 enrichment (interaction score).

Question: With “GGCUAGAACUAGUGGAUCCCCCGGCGCCCGGCGGCUCGAGCCCGGGUAAGUGUAAAGAGUCUGCAUGCCGCCGGGCGCCAUGCCUGCAGGUCGACUCUAGAAAACAUG” as the sequence, how does the binding signal [7] read?
Answer: Its binding signal is 3.58 log2 enrichment (interaction score).

Question: Which binding signal [8] does the source give for “GGCUAGAACUAGUGGAUCCCCCGGCGCCCGGCGGCUCGAGCCCGGGUAAGUGUCAAUAGUCUGCAUGCCGCCGGGCGCCAUGCCUGCAGGUCGACUCUAGAAAACAUG” here?
Answer: The binding signal was 4.04 log2 enrichment (interaction score).

Question: And the binding signal [2]?
Answer: The binding signal was 2.62 log2 enrichment (interaction score).

Question: And the binding signal [9]?
Answer: Its binding signal is 2.62 log2 enrichment (interaction score).

Question: What about the binding signal [10] of the same sequence?
Answer: The binding signal was 5.8 log2 enrichment (interaction score).

Question: How did the binding signal [11] turn out when “GGCUAGAACUAGUGGAUCCCCCGGCGCCCGGCGGCUCGAGCCCGGGUAAGUGUAAUUAGUCUGCAUGCCGCCGGGCGCCAUGCCUGCAGGUCGACUCUAGAAAACAUG” was run?
Answer: Its binding signal is 4.1 log2 enrichment (interaction score).

Question: “GGCUAGAACUAGUGGAUCCCCCGGCGCCCGGCGGCUCGAGCCCGGGUAAGUGUAAGUAGUCUGCAUGCCGCCGGGCGCCAUGCCUGCAGGUCGACUCUAGAAAACAUG” was tested. Which binding signal [11] did it give?
Answer: Its binding signal is 1.19 log2 enrichment (interaction score).

Question: With “GGCUAGAACUAGUGGAUCCCCCGGCGCCCGGCGGCUCGAGCCCGGGUAAGUGUACAUAGUCUGCAUGCCGCCGGGCGCCAUGCCUGCAGGUCGACUCUAGAAAACAUG” as the sequence, how does the binding signal [3] read?
Answer: The binding signal was 2.47 log2 enrichment (interaction score).

Question: With “GGCUAGAACUAGUGGAUCCCCCGGCGCCCGGCGGCUCGAGCCCGGGUAAGUUUAAAUAGUCUGCAUGCCGCCGGGCGCCAUGCCUGCAGGUCGACUCUAGAAAACAUG” as the sequence, how does the binding signal [12] read?
Answer: The binding signal was 2.83 log2 enrichment (interaction score).

Question: What about the binding signal [13] of the same sequence?
Answer: The binding signal was 4.67 log2 enrichment (interaction score).

Question: How did the binding signal [14] turn out when “GGCUAGAACUAGUGGAUCCCCCGGCGCCCGGCGGCUCGAGCCCGGGUAAGCGUAAAUAGUCUGCAUGCCGCCGGGCGCCAUGCCUGCAGGUCGACUCUAGAAAACAUG” was run?
Answer: The binding signal was 5.28 log2 enrichment (interaction score).

Question: For “GGCUAGAACUAGUGGAUCCCCCGGCGCCCGGCGGCUCGAGCCCGGGUAAGUGUUAAUAGUCUGCAUGCCGCCGGGCGCCAUGCCUGCAGGUCGACUCUAGAAAACAUG”, which binding signal [4] is on record?
Answer: Its binding signal is 2.48 log2 enrichment (interaction score).

Question: “GGCUAGAACUAGUGGAUCCCCCGGCGCCCGGCGGCUCGAGCCCGGGUAAGUGUAAAUCGUCUGCAUGCCGCCGGGCGCCAUGCCUGCAGGUCGACUCUAGAAAACAUG” was tested. Which binding signal [15] did it give?
Answer: Its binding signal is 3.46 log2 enrichment (interaction score).

Question: For “GGCUAGAACUAGUGGAUCCCCCGGCGCCCGGCGGCUCGAGCCCGGGUAAGUGUAAAUUGUCUGCAUGCCGCCGGGCGCCAUGCCUGCAGGUCGACUCUAGAAAACAUG”, which binding signal [16] is on record?
Answer: Its binding signal is 3.86 log2 enrichment (interaction score).

Question: How did the binding signal [17] turn out when “GGCUAGAACUAGUGGAUCCCCCGGCGCCCGGCGGCUCGAGCCCGGGUAAGUGAAAAUAGUCUGCAUGCCGCCGGGCGCCAUGCCUGCAGGUCGACUCUAGAAAACAUG” was run?
Answer: Its binding signal is 3.61 log2 enrichment (interaction score).

Question: What about the binding signal [18] of the same sequence?
Answer: Its binding signal is 5.8 log2 enrichment (interaction score).

Question: How did the binding signal [5] turn out when “GGCUAGAACUAGUGGAUCCCCCGGCGCCCGGCGGCUCGAGCCCGGGUAAGUGCAAAUAGUCUGCAUGCCGCCGGGCGCCAUGCCUGCAGGUCGACUCUAGAAAACAUG” was run?
Answer: The binding signal was 6.87 log2 enrichment (interaction score).

Source: PMC8384837, “Expanding the binding specificity for RNA recognition by a PUF domain”
